Measured values published in PubChem BioAssay AID624296 (National Center for Advancing Translational Sciences (NCATS), 2012).
The whole screen tested about 350,000 compounds, of which about 9,900 (2.8%) were called active. Inconclusive results (about 15%) are left out. This excerpt belongs to a sample that is enriched for actives. Values without a mark were called inactive. The call rests on the fitted dose curve; in most records, active means well fitted activation curve with a large enough effect; inconclusive means small, poorly fitted or top-dose-only effect; inactive means no such curve, though single readings can be large or run the other way.

Experiment: A quantitative high throughput screen for small molecules that induce DNA re-replication in MCF 10a normal breast cells. Further: nearly all actives have a fitted effect of over 50% in size. On activity, positive = re-replication: % of control where 0% means no effect.
Details: MCF 10A DNA re-replication, Hoechst nuclear intensity, 48 h; series mostly up to 46.1 µM; activity, positive = re-replication: at the top concentration
Potency means the concentration at half of the fitted maximal effect.

SMILES	activity, positive = re-replication [%]	Potency
COc1cc(OC)cc(-c2c(-c3cccs3)c3cc(-c4ccc(OC)nc4)ccc3n2C)c1	12.8	
O=C(CC1Nc2ccccc2NC1=O)Nc1ccccc1 (stereo not drawn)		6.51 µM (active)
O=C(Nc1cccc(F)c1)c1cc(-c2ccco2)nc2ccccc12	6.3	
O=C(N[C@@H](Cc1ccccc1)C(=O)OCc1ccccc1)c1nc[nH]c1C(=O)N[C@@H](Cc1ccccc1)C(=O)OCc1ccccc1	16.7	
CCCCN(C(=O)c1nn(C)c(=O)c2ccccc12)c1c(N)n(CCC)c(=O)[nH]c1=O	-7.2	
O=C(Nc1ccc2c(c1)OCO2)C1CC1(Cl)Cl (stereo not drawn)	3.6	
CCC(=O)Nc1ccc(Nc2nc(Cl)nc(Nc3ccc(NC(=O)CC)cc3)n2)cc1	0.0779	
COc1cc(C(c2c(NC(=O)c3ccco3)sc(C)c2C)N2CCOCC2)cc(OC)c1OC (stereo not drawn)	16.7	
O=C(NCc1ccc2c(c1)OCO2)c1cc([N+](=O)[O-])ccc1N1CCOCC1		5.8 µM (active)
COc1ccc(S(=O)(=O)Nc2cccc3c2O[C@H](CN(C)S(=O)(=O)c2ccc(OC)cc2)[C@@H](C)CN([C@H](C)CO)C3=O)cc1	-0.847	
O=C(COC(=O)c1ccccc1O)NCc1ccco1	1	
COc1ccc(C2=Nn3c(nnc3-c3ccccc3OC)SC2)cc1OC1CCCC1		0.651 µM (active)
COc1cc2ccccc2cc1C(=O)Nc1ccccc1C	0.228	
COc1ccc(C(=O)Nc2ccc(N3CCC(C)CC3)cc2)cc1Br	-4.31	
COc1ccccc1N(CCOc1ccccc1)S(=O)(=O)c1ccccc1	16.1	
C/C(=N\NC(=O)c1cccnc1)c1ccc(-c2ccccc2)cc1	-18.5	
CC(=O)Nc1ccc(-c2cn3cccnc3n2)cc1	11.3	
COC(=O)c1c(NC(=O)COc2ccc(Cl)cc2Cl)sc2c1CC(C)(C)NC2(C)C		3.26 µM (active)
CCOc1ccc(S(=O)(=O)N2CCC(C(=O)NCC(=O)Nc3cccc(Cl)c3C)CC2)cc1	27.2	
COc1cccc(CNC(=O)Cc2csc(Nc3nc(=S)[nH]c4ccccc34)n2)c1	21.3	
CCC(CO)Oc1cc(NC(=O)c2cccc3ccccc23)c2ncn(C(C)C)c2c1 (stereo not drawn)	-2.74	

SMILES	activity, positive = re-replication [%]	Potency
COC(=O)c1cc(Oc2ccc(S(=O)(=O)N3CCOCC3)cc2[N+](=O)[O-])cc(C(=O)OC)c1	2.23	
CN(C)/N=C/c1cn(-c2ccccc2)nc1-c1cccnc1	0.925	
CC1CN(Cc2ccco2)C(=S)N(c2ccccc2)C1=O (stereo not drawn)	22.6	
O=C(NC1CCCCCC1)c1cccnc1Sc1ccc(Cl)cc1		18.4 µM (active)
COc1ccc(CCNC(=O)COC(=O)c2ncc(Cl)c(Cl)c2Cl)cc1OC	-0.637	
CCOC(=O)c1cnc(SCC(=O)Nc2ccccc2C(=O)OC)nc1N	16.1	
Cn1cc(CCC(=O)NCc2ccc3c(c2)OCO3)c2ccccc21	-6.37	
CN(CC(=O)Nc1ccc(F)c(F)c1F)C(=O)C1CC(=O)N(C2CCCC2)C1 (stereo not drawn)	-28.2	
OCC[C@H]1C[C@@H](O)[C@H](O)[C@@]2(OCCc3ccccc32)O1	-2.2	
COc1cc(OC)cc(C(=O)NCC(=O)OCC(=O)NC(C)CCc2ccccc2)c1 (stereo not drawn)	-3.97	
Cc1ccsc1C(=O)OCC(=O)NCCc1ccccc1	6.08	
C[C@H](NC(=O)OC(C)(C)C)c1nnc(SCC(N)=O)o1	8.88	
COc1ccc(C2CC(=O)Nc3sc(=N)c4c(N)c(C#N)c(N)nc4c32)cc1OC (stereo not drawn)	-0.0368	
CCN(c1ccccc1)S(=O)(=O)c1ccc(OCC(=O)N2CCCC2)cc1	2.91	
S=C(Nc1ccccc1)Nc1ccc2ccccc2c1	18.6	
S=c1[nH]nc(-c2ccc(Cl)cc2)n1CC1CCCO1 (stereo not drawn)	1.01	
Cc1ccc(N(CC(=O)Nc2cccc(N(C)S(C)(=O)=O)c2)S(C)(=O)=O)cc1	-6.44	
CCOCCn1[nH]c2ccccc2c1=O	13.8	
C=CCC[C@H](Cc1ccc(F)cc1)C(=O)OC[C@H](C)NC(=O)[C@H](CC=C)CC(=O)N(CCO)Cc1ccccc1	-0.934	
CC(=NNC(=O)c1ccc2nc[nH]c2c1)c1ccc(Br)cc1	0.489	
O=C1NC[C@@H](c2ccccc2)OC(=O)[C@H](Cc2ccc(F)cc2)CC/C=C/C[C@H]1CC(=O)N(CCO)Cc1ccccc1		18.4 µM (active)

SMILES	activity, positive = re-replication [%]	Potency
COCC(=O)N(C)[C@H]1C[C@H]2c3cc(Oc4ccccc4C)ccc3CCN2C(=O)[C@H]1[C@H](C)O	-6.77	
CCOc1ccc(NC(=O)CN(C)C(=O)c2cccc(S(=O)(=O)N3CCCC3)c2)cc1OCC	-0.541	
O=C(CN1C(=O)NC2(CCOc3ccccc32)C1=O)NCc1ccc(F)cc1 (stereo not drawn)	0.67	
CSc1c(SCc2ccccc2)cnn(Cc2ccccc2)c1=O		18.4 µM (active)
CC(=O)Nc1ccc(S(=O)(=O)Nc2nc(-c3ccc(C(C)(C)C)cc3)cs2)cc1	-4.78	
O=C(Nc1c(Br)cc2c(c1Br)Cc1ccccc1-2)C(F)(F)F	14.3	
Cc1onc(-c2c(F)cccc2Cl)c1C(=O)Nc1cccc(S(=O)(=O)N2CCCCC2)c1		14.6 µM (active)
Cc1cccc(C(=O)NCC(=O)OCC(=O)N2CC3(C)CC2CC(C)(C)C3)c1 (stereo not drawn)	7.03	
O=C(Nc1cc(S(=O)(=O)N2CCCCC2)ccc1Cl)C1COc2ccccc2O1 (stereo not drawn)	4.49	
CC(C)(C)c1ccc(C(=O)NCCn2c(N)c(C#N)c3nc4ccccc4nc32)cc1		7.31 µM (active)
O=C(N/N=C\c1cccnc1)c1cc(-c2ccccc2)nc2c(Cl)cccc12		7.31 µM (active)
C/C(=N\NC(=O)c1cc(-c2ccc(O)cc2)nc2ccccc12)c1cccnc1	4.37	
Cc1cccc(NC(=S)N2CCCC(c3nc4ccccc4[nH]3)C2)c1 (stereo not drawn)		1.03 µM (active)
Cc1ccc(OCCOCCOc2ccc(Br)cc2/C=N\NC(=O)c2ccncc2)cc1		20.6 µM (active)
CCC(=O)N1CCN(c2ccccc2NC(=O)COc2cccc(C)c2C)CC1	11.5	
O=C(COc1ccccc1F)NNC(=O)c1cc(Br)ccc1Cl	-8.12	
C=CCSC1=C(C#N)C(c2cc(Br)c(O)c(OC)c2)CC(=O)N1 (stereo not drawn)	9.73	
C=CCN1C2CCCC1CC(NC(=S)Nc1cccc(OC)c1)C2 (stereo not drawn)	26.8	
COc1ccccc1C(=O)Nn1c(-c2cccs2)nc2ccccc2c1=O	9.96	
Cc1nnc(SCC(=O)N2CCN(c3ccccc3)CC2)n1-c1ccccc1	8.74	
O=C(Nc1ccc(C(F)(F)F)cc1)c1cccc(-n2cnnn2)c1	-0.9	
